Hit rate of the full screen: of about 85,000 compounds, about 440 (0.52%) showed an effect of 50% or more. This excerpt belongs to a sample that is enriched for strong results.
Assay: In vitro enzyme assay to detect hydrolysis of chlorophenol red-beta-D-[…] directly proportional to the number of Toxoplasma stably expressing beta-galactosidase
Assay type: functional, organism-based, Toxoplasma gondii
Parameters: scale not given: in the data most compounds retested in dose-response had high values

| SMILES | Percent Effect (10 µM) | Percent Effect (50 µM) |
| --- | --- | --- |
| N#Cc1ccc(N2CCCC2C(=O)NC2CC2)cn1 (stereo unspecified) |  | 0.7704% |
| O=C(NC1=NCCS1)c1cc2cc(F)ccc2s1 |  | -6.521% |
| COc1ccc(CSc2nnc(N)[nH]2)c(Cl)c1 |  | 2.455% |
| CCN1CC(C(=O)Nc2ccc(Br)cn2)CC1=O (stereo unspecified) |  | -17.13% |
| CC(=O)c1ccc(F)cc1NCC(=O)NC1CC1 |  | 5.192% |
| Cc1cc(C)n(-c2cncc(NCCNC(=O)C3CCCC3)n2)n1 | -17.81% |  |
| COCC(=O)Nc1ccnn1-c1ccc(Cl)cc1 | 75.67% |  |
| CCC(=O)N1CCCN(C(=O)C(N)C(C)(C)C)CC1 (stereo unspecified) |  | 9.824% |
| COc1ccc2oc(CNC(C)(CO)CO)cc2c1 |  | 4.082% |
| CCc1cc(=O)[nH]c(-n2nc(C3CC3)cc2NC(=O)C2CC2)n1 | 96.09% |  |
| CCc1cc(N2CCCC(CN)C2)n2nccc2n1 (stereo unspecified) |  | 8.07% |
| CCN(CC)S(=O)(=O)c1cc2c3c(c1)c(C)cc(=O)n3CC2 | -2.001% |  |
| O=C(NCc1cccnc1)c1ccc(C(F)(F)F)nc1 |  | 2.561% |
| COc1cc(Br)c(CN)cc1OC |  | 44.43% |
| CCNc1nc(-c2cccnc2)c(-c2ccnc(NS(C)(=O)=O)n2)s1 | -26.67% |  |
| CNc1cc(-c2cccc(OC)c2OC)nc(N)n1 |  | 50.78% |
| CCNC(=O)NCc1ncoc1C |  | -6.658% |
| CCN1CC2(CC1=O)CN(Cc1cccs1)CCN(C(=O)C(C)C)C2 (stereo unspecified) | -4.777% |  |
| Cc1ccc(CN(C)C(=O)CN2CCCC(Cn3cncn3)C2)cc1 (stereo unspecified) | -19.93% |  |
| CN1CCCCC1CCC(=O)NCCCn1cccn1 (stereo unspecified) |  | -6.664% |
| Cc1cc(C(=O)O)cc(S(=O)(=O)Nc2ccc3c(c2)OCCO3)c1C | -2.504% |  |
| CCOc1ncccc1C(=O)NCC(C)N1CCCC1 (stereo unspecified) |  | 52.4% |
| CCS(=O)(=O)c1cccc(CN)c1 |  | 21.69% |
| COCCNC(=O)c1cc2cc(C)ccc2n1C |  | 2.035% |
| CC(O)CN1CCN(Cc2cccc(C(=O)N(C)C)c2)CC1 (stereo unspecified) | 5.816% |  |
| CCn1nc(C)c(C(C)NC(=O)c2cccc(NCC(=O)O)c2)c1C (stereo unspecified) | -6.268% |  |

| SMILES | Percent Effect (10 µM) | Percent Effect (50 µM) |
| --- | --- | --- |
| CC(=O)c1sc(NCCc2ccccn2)nc1C |  | -25.25% |
| COCC(=O)N1C[C@@H](OCc2ccncc2)[C@@H]2OCCC[C@@H]21.O=C(O)C(F)(F)F | 64.14% |  |
| CC(N)C1(N2CCOCC2)CCCC1 (stereo unspecified) |  | -11.55% |
| CNC(=O)CS(=O)(=O)Cc1cc(=O)n(C)c(=O)n1C |  | 9.101% |
| CNC(=O)NC(=O)CCN1CCCC(C)C1 (stereo unspecified) |  | 60.28% |
| CCNC(=O)NCc1nn(CCN2CCCC2)c(=O)c2ccccc12 | 21.21% |  |
| CC(=O)NCc1cccc(OCc2ccccn2)c1 |  | 53.39% |
| CSCC(CCO)NC(=O)c1cccc(Cl)c1F (stereo unspecified) | -4.915% |  |
| CNC(=O)c1cccc(NCc2nc(C)cs2)n1 |  | -1.003% |
| CCN(CC)c1nc(Nc2cccc(C(=O)O)c2)nc2ccccc12 | -21.05% |  |
| NS(=O)(=O)c1cccnc1NC1CCc2ccccc21 (stereo unspecified) |  | 16.24% |
| CSCCC(=O)NC(C1CCNCC1)[C@H]1C[C@H](O)C1 (stereo partly specified) |  | 2.303% |
| Cn1ccnc1CN1CCC(c2ccnc(-c3cccc(O)c3)c2)C1 (stereo unspecified) | 55.29% |  |
| CCn1nc(C)c2nnn(CC(=O)Nc3ccccc3)c(=O)c21 | 1.414% |  |
| CC(CO)CNC(=O)c1cnc(OC(C)C)c(Cl)c1 (stereo unspecified) |  | 9.037% |
| CC1(C)CN(c2nccnc2C#N)CCS1(=O)=O |  | -1.06% |
| CC(=O)Nc1ncc(S(=O)(=O)Nc2ccc(F)cc2)s1 | 2.51% |  |
| Cc1c(S(=O)(=O)Nc2cccc(F)c2)cnn1C |  | -8.725% |
| CN1CCc2nc(NC(=O)c3cncc(Br)c3)sc2C1 |  | -4.285% |
| Cc1cccc(N2Cc3nc(N4CCC(C)CC4)ncc3C2=O)c1 | 14.75% |  |
| CN(C)C(=O)NCCNc1cccc(Br)c1 |  | -13.02% |
| CCNCCCC1CCNCC1 |  | 16.42% |
| NCCN1CCC(C(N)=O)CC1 |  | 44.2% |
| OCCNc1nccc(-c2c[nH]nc2-c2ccco2)n1 | 54.25% |  |
| Cc1ccc(CC(=O)Nc2cc(C(C)C)n[nH]2)cn1 | 86.76% |  |
| C[C@@H]1CN(C(=O)c2cc(F)cc(C#N)c2)C[C@]1(C)O |  | 97.61% |

| SMILES | Percent Effect (10 µM) | Percent Effect (50 µM) |
| --- | --- | --- |
| COC(=O)c1cccc(COC(=O)CCNC(C)=O)c1 |  | -1.212% |
| C=C/C=c1\c(=C/C)oc2c(NCc3ccccc3)nc(C)nc12 | 54.55% |  |
| Cc1[nH]c2ccccc2c1-c1ccnc(N[C@@H](C)CO)n1 | 58.12% |  |
| Cc1ccc(CN(CCO)C(=O)c2cscn2)cc1 |  | -0.4723% |
| Cc1cnccc1NCCNC(=O)Cc1ccccn1 |  | -14.36% |
| CCCC(=O)N(C)Cc1cccc(OC(C)C)c1 | 0.05359% |  |
| CC(C)c1cc(NC(=O)c2ccc(C(=O)NC(C)(C)C)cc2)[nH]n1 | 9.105% |  |
| COC(=O)CNc1ccc2ccn(C)c(=O)c2c1 |  | -16.28% |
| COc1ccc(C2CCCN2c2cnccn2)c(OC)c1 (stereo unspecified) | -3.299% |  |
| CN(CCN)S(=O)(=O)c1cccs1 |  | -2.794% |
| Cc1noc(C)c1S(=O)(=O)N1CC[S+]([O-])C(C)(C)C1 (stereo unspecified) |  | -20.3% |
| CC(C)C(N)C1(CO)CCC1 (stereo unspecified) |  | -14.82% |
| NS(=O)(=O)c1ccc(Sc2ccc(F)cc2F)nc1 |  | -8.713% |
| CCN1CC2(CC1=O)CN(Cc1ccoc1)CCN(C(=O)C(C)C)C2 (stereo unspecified) | 73.92% |  |
| CNCC(=O)Nc1ccc(C)cc1C(=O)N(C)C |  | -7.454% |
| COC(=O)c1cccc(NS(=O)(=O)c2cnc(NC(C)=O)s2)c1 | -3.347% |  |
| Cc1nc(N2CCN(c3ccccc3)CC2)c2c(n1)c(C)nn2C | 52.19% |  |
| CC1CCN(c2ncc3c(n2)CN(c2ccc(F)cc2)C3=O)CC1 | 19.77% |  |
| Cc1cncc(C(=O)Nc2sc(C)cc2C(N)=O)c1 |  | 2.925% |
| CC(C)c1cc(NC(=O)c2cccnc2)[nH]n1 | 41.77% |  |
| Cc1ccc(CNCCN2CCOCC2)s1 |  | -0.4782% |
| Cc1nc2ccccc2nc1NCc1cccc(OCC2CCCO2)c1 (stereo unspecified) | 17.15% |  |
| O=C(Cc1ccccc1)NCc1ccncc1 |  | 2.374% |
| C1CC(C2CNC2)CCO1 |  | 67.45% |

— ChEMBL document CHEMBL3988442, “University of Dundee, Small-Polar-MMV Screening Library” (2021)
